PubChem BioAssay AID1345083 (National Center for Advancing Translational Sciences (NCATS), 2018)
Hit rate of the full screen: of about 94,000 compounds, about 6,200 (6.6%) were called active. Not shown: some 31% with an inconclusive outcome. The full list was thinned out, with actives kept by preference. A number with no mark means an inactive call. Calls come from the whole dose curve; as a rule, active = well fitted inhibition curve with a large enough effect; inconclusive = small, poorly fitted or top-dose-only effect; inactive = flat fitted curve, though single readings scatter.

Assay: Cytotoxic Profiling in HEK 293 Cell Line of Diverse Libraries Using Quantitative High-Throughput Screening; note: nearly all actives have a fitted effect of over 60% in size
Settings: HEK 293 viability, ATP luminescence (CellTiter-Glo), 48-72 h; series mostly up to 115 µM; activity change, negative = cytotoxicity: at the top concentration
How it was run: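 HEK 293 seeded at 250 cells/well receive compound via pintool. After 48 or 72 hr at 37 degree Celsius, 5% CO2 and 95% humidity, CellTiter-Glo is dispensed and luminescence read following 10 min at room temperature.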
% is set by controls: 0 for no effect and ±100 for the full control effect; potency is the fitted concentration of half-maximal effect.

| SMILES | activity change, negative = cytotoxicity | Potency | outcome |
| --- | --- | --- | --- |
| COc1ccc(F)cc1-c1ccc(CN2CCCCC2C(=O)NCc2ccccn2)cc1 (configuration not stated) | – | 25.1 µM (active) | – |
| CCCN1C(=O)NC(CC(=O)N2CCC(O)(c3ccc(C)cn3)CC2)C1=O (configuration not stated) | -16.1% | – | – |
| COc1ccc(CNC(=O)Cn2cccc2-c2nc(-c3ccc(F)cc3)no2)cc1 | -3.89% | – | – |
| O=C(O)CCc1cc2n(n1)CCCN(C(=O)CN1CCOC1=O)C2 | -3.14% | – | – |
| O=C1CC2(CCN(C(=O)C3CCN(C(=O)Cc4ccccn4)CC3)CC2)Oc2ccccc2N1 | – | – | inactive |
| Cc1cc(C)n(-c2ccc(NC(=O)CC[C@H]3NC(=O)c4ccccc4NC3=O)cc2)n1 | – | – | inactive |
| CS(=O)(=O)c1ccc(CN2CCC[C@H]2c2nc(-c3ccc(N4CCC(C(N)=O)CC4)nc3)no2)cc1 | -12.9% | – | – |
| COc1cc(CNCc2ccc(C)c(F)c2F)ccc1OCC(O)CN1CCC(O)CC1 (configuration not stated) | – | 17.8 µM (active) | – |
| CC(C)Oc1cccc(-c2n[nH]c3c2CC(=O)N(Cc2ccccc2)C3)c1 | -22.1% [at 172 µM] | – | – |
| CCOc1ccccc1CN1CCC2(CCN(Cc3cncs3)CC2)Oc2ccccc21 | – | 44.7 µM (active) | – |
| COCCCN(CCC(=O)NCc1ccc(F)cc1)C(=O)c1cc(C)oc1C | -6.59% | – | – |
| COCC1CN(C(=O)c2ccc(C#N)cc2)CC12CCOCC2 (configuration not stated) | 4.38% | – | – |
| O=C(Nc1ccccc1F)N1CCc2nnc(C3CC3)n2CC1 | -8.81% | – | – |
| Cn1c(CNC(=O)Cn2nc3c(cc2=O)CCCC3)nc2ccccc21 | -0.627% | – | – |
| COc1cccc(CNC(=O)Cn2ccn3nc(-c4ccc(F)cc4)c(CO)c3c2=O)c1 | -4.92% | – | – |
| CNC(=O)c1cc(C)nc2onc(C3CCN(C(=O)c4ccc(C)cc4)CC3)c12 | -0.605% | – | – |
| CCCc1nn(-c2cccc(F)c2)c(OC(C)=O)c1-c1ccc(NC(C)=O)cc1 | -31.7% | – | – |
| O=C(NCC1CCCO1)c1csc(N2CCN(c3ccccc3F)CC2)n1 (configuration not stated) | – | 89.1 µM (active) | – |
| Cc1ccccc1CN1CCCn2nc(C)c(-c3cccnc3N3CCOCC3)c21 | – | 70.8 µM (active) | – |
| CC(C)N1CCC(OCCCNC(=O)C2Cn3cccc3C(=O)N2)CC1 (configuration not stated) | 2.23% | – | – |
| Cc1ccc(Nc2ccnc(N3CCCC3C(=O)N3CCC(Cc4ccccc4)CC3)n2)cc1 (configuration not stated) | – | 14.1 µM (active) | – |
| COc1ccc(CC(=O)N2CCC(Cc3nc(C(C)C)no3)CC2)cc1Cl | -27.9% | – | – |
| COc1ccc(CCC(=O)N2C[C@@H](Oc3ccccc3)C[C@H]2C(=O)N2CCOCC2)cc1 | -0.714% | – | – |
| COc1ccc(-c2nc(C)nc3c2CN([S+](C)(=O)[O-])CC3)cc1 | 2.07% | – | – |

| SMILES | activity change, negative = cytotoxicity | Potency | outcome |
| --- | --- | --- | --- |
| CC1=C[C@@H](CNC(=O)C2CCCCC2)[C@H](C(C)C)C[C@H]1Cc1nc2ccc(F)cc2[nH]1 | – | 28.2 µM (active) | – |
| O=C(Cc1cc(F)c(F)c(F)c1)N1CCC(Cc2cccc(CO)c2)C1 (configuration not stated) | -29.4% | – | – |
| O=C(O)CCNC(=O)Cn1nc2c(cc1=O)CCCCC2 | – | – | inactive |
| CCNC(=O)C1C(c2cccc(NC(=O)c3cccc(C)c3)c2)OC(=O)N1Cc1cccc(Cl)c1 (configuration not stated) | – | 28.2 µM (active) | – |
| CCOC(=O)C1=C(C)NC(=O)NC1c1ccccc1 (configuration not stated) | -2.03% | – | – |
| Cc1cnc(-c2cccnc2)n1C1CCN(S(=O)(=O)c2cccc(F)c2)CC1 | -7.54% | – | – |
| COc1ccccc1-c1cccc(CN2CCCC(C(=O)NCC3CC3)C2)c1 (configuration not stated) | – | 39.8 µM (active) | – |
| Cc1ccc(-n2nc(C(=O)N3CC[C@](C)(O)C(C)(C)C3)c(O)cc2=O)cc1 | 1.18% | – | – |
| CCN(CCn1cccn1)Cc1cnc(S(=O)(=O)Cc2ccccc2)n1CC(C)C | -18.6% | – | – |
| COCC(=O)N1CCC(C(=O)N2CCCC(c3nc4ncccc4[nH]3)C2)CC1 (configuration not stated) | -0.191% | – | – |
| COc1cccc(CNC(=O)c2cc(-c3ccc(Cl)nc3)nc3c2cnn3C)c1 | -8.6% | – | – |
| Cn1ncc2c(C(=O)NCc3ccc4c(c3)OCO4)cc(-c3ccc(Cl)nc3)nc21 | -2.46% | – | – |
| CCOC(=O)C1CC1CN1CCCC12Cc1ccccc1CNC2=O (configuration not stated) | -17.2% | – | – |
| Cn1nccc1C(=O)N1CCCCCNC(=O)[C@@H]2CCC[C@@H]21 | 1.85% | – | – |
| O=C(N1CCCC(Cc2nc(C3CCOCC3)no2)C1)C1(c2ccccc2)CC1 (configuration not stated) | -16.5% | – | – |
| CNC(=O)[C@@H]1C[C@@H](O)CN1C1CCN(C(=O)c2ccc(OC)c(F)c2)CC1 | 1.95% | – | – |
| CCN1c2cc(C(=O)Nc3ccc(SC)cc3)ccc2C(=O)N2CCCCCC21 (configuration not stated) | – | 22.4 µM (active) | – |
| O=C(Nc1ccccc1)O[C@@H]1CO[C@H]2[C@@H]1OC[C@@H]2NS(=O)(=O)c1cccc2cccnc12 | -18.1% | – | – |
| O=C(N[C@@H]1C[C@H](Cn2cc(-c3cccnc3)nn2)[C@@H](O)[C@H]1O)c1ccccc1 | 4.8% | – | – |
| CC(=O)N1CCC(c2nnc3n2C(C(=O)NCCCc2ccccc2)CC3)CC1 (configuration not stated) | -5.15% | – | – |
| COc1cc(=O)n2c(c1C(=O)Nc1cc(C)ccc1C)CCCC2 | 5.72% | – | – |
| COc1cc(=O)n2c(c1C(=O)Nc1ccc(Cl)c(F)c1)CCCC2 | -15.7% | – | – |
| O=c1c2ccccc2cnn1CCNC1CCC2(CCNCC2)CC1 | -8.73% | – | – |
